Bioassay records deposited in PubChem BioAssay by several laboratories.
PfM18AAP inh-1: blocks P. falciparum M18 aspartyl aminopeptidase | AID 1822 | recombinant PfM18AAP, H-Glu-NHMec fluorogenic cleavage | actives 1.2% (n = 290,000) | inhibition, % at 7.35 µM;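 active = inhibition above the campaign mean inhibition over all tested compounds plus 3 SD, cut at about 28% in these data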;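 also: 0% = plate median of test compound wells and 100% = 2 mM ZnCl2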
A3A deaminase: human APOBEC3A DNA deaminase inhibition; inhibition, % at 20 µM; actives 0.41% (n = 330,000); recombinant A3A, FAM/TAMRA ssDNA deamination fluorescence; AID 493011;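 active = at least 40% inhibition at 20 µM here, with at most 30% in a related deaminase screen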;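 also: plate controls were A3A with DMSO for no effect and wells lacking A3A enzyme for full effect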
Target sequence (P31941 whole entry, looked up): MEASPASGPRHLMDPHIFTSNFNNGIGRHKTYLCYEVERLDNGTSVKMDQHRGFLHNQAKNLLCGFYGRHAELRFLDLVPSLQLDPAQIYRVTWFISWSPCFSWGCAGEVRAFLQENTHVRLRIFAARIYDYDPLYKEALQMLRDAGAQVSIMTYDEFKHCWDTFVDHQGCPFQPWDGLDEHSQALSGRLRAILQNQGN
CR mimetic SO: yeast age-related superoxide inhibition as caloric restriction mimetic; S. cerevisiae aged cells, superoxide DHE fluorescence; active compounds read low; superoxide response (% of plate mean), % at 10 µM; actives 0.18% (n = 330,000); AID 2690;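 active = superoxide response under a set limit, about three screen SD below normal, cut at about 65% in these data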;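 also: yeast aged for seven days with compound at 30 °C before DHE staining; 100% = average MFI of all compound-treated wells on the plate with controls excluded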
ALR inh: human ALR oxidase inhibition via reduced H2O2; P55789; purified ALR, DTT oxidation, H2O2 HRP-luminol luminescence; inhibition, % (no concentration beside the values); actives 3.8% (n = 290,000); AID 485317;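 active = mean replicate inhibition above about 79%, with every replicate also reaching it, limit read from the data; inconclusive = only one of the two criteria met; inactive = mean below limit and not every replicate reaching it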
Target sequence (P55789 whole entry, looked up): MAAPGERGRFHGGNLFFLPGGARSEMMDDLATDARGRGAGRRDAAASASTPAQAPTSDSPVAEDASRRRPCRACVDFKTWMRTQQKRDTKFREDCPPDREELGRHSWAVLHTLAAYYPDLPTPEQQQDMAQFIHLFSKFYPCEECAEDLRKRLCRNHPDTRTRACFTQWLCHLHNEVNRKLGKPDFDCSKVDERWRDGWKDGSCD
CendR NRP1 mod: modulators of CendR peptide binding to human neuropilin-1; inhibition, % at 25 µM; actives 0.85% (n = 360,000); FAM-RPARPAR peptide binding to NRP-1, fluorescence polarization; AID 602438;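 active = inhibition or corrected inhibition above about 18%, plus a signal ratio from 0.5 to 1.5, limit read from the data, passing the limit was not always enough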
A3G deaminase: blocks human APOBEC3G single-stranded DNA deamination | actives 0.28% (n = 330,000) | inhibition, % at 20 µM | recombinant A3G, ssDNA deamination FAM/TAMRA fluorescence | AID 493012 | Q9HC16;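 active = inhibition of at least 40% at 20 µM, with no more than 30% in the related APOBEC3A deaminase screen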;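 also: plate controls were DMSO wells with A3G for no effect and wells lacking A3G enzyme for full effect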
PfM18AAP inh-2: confirmation of Plasmodium falciparum M18 aspartyl aminopeptidase inhibitors; actives 28% (n = 2,400); recombinant PfM18AAP, H-Glu-NHMec fluorogenic cleavage; inhibition, % at 7.35 µM; AID 2170; shares compounds with PfM18AAP inh-1;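 active = mean inhibition over replicate wells above the hit cutoff set for the earlier primary screen, cut at about 29% in these data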;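 also: 0% = median of test compound wells and 100% = 2 mM ZnCl2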
CTSL1 counter: counter-screen for PFM18AAP inhibitors: confirmation of human cathepsin L inhibitors | shares compounds with PfM18AAP inh-1 | purified cathepsin L1, Z-Leu-Arg-MCA fluorescence | inhibition, % at 5.96 µM | 2,400 tested, under 10 active | AID 2178;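 active = average inhibition across replicates above the hit cutoff set in the earlier primary screen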;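 also: 0% = median of test compound wells and 100% = Z-Phe-Ala-diazomethylketone 1 µM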
Numbers without * were called inactive. Shown are actives, neighbours in structure and some others; about 5.2% of the full set was active somewhere.

Oc1ccc(/C=N/n2cc(-c3ccccc3)[nH]c2=S)cc1 was read as PfM18AAP inh-1 61*, A3A deaminase -11, CR mimetic SO 112, ALR inh 99*, CendR NRP1 mod -7, A3G deaminase 1, PfM18AAP inh-2 41* and CTSL1 counter 4.
`Cc1ccccc1NC(=O)CN1C(=O)c2cccnc2Oc2ccc(Cl)cc21` gave PfM18AAP inh-1 0, A3A deaminase -5, CR mimetic SO 110, ALR inh -12, CendR NRP1 mod -10 and A3G deaminase -2.
For NC(=O)CC(NC(=O)c1ccccc1)c1ccc(N2CCCCCC2)c([N+](=O)[O-])c1 (stereo not given) the results were PfM18AAP inh-1 4, A3A deaminase 3, CR mimetic SO 108, ALR inh 3, CendR NRP1 mod 16 and A3G deaminase 21.
For COc1ccc2c(c1)c(=O)oc1cc(O)ccc12 the results were PfM18AAP inh-1 3, A3A deaminase 3, CR mimetic SO 109, ALR inh -3, CendR NRP1 mod -8 and A3G deaminase -5.
`C=CCN=c1scc(C)n1/N=C/c1ccc(O)c(O)c1` gave PfM18AAP inh-1 57*, A3A deaminase -5, CR mimetic SO 103, ALR inh 99*, CendR NRP1 mod 2, A3G deaminase -10, PfM18AAP inh-2 40* and CTSL1 counter 9.
CCc1nnc(N/N=C/c2cc(C)c(C)cc2C)n1N was read as PfM18AAP inh-1 40*, A3A deaminase -4, CR mimetic SO 100, ALR inh -20, CendR NRP1 mod 22, A3G deaminase -8, PfM18AAP inh-2 -20 and CTSL1 counter 2.
For O=C(O)CCNc1cc2ccccc2cc1C(=O)O the results were PfM18AAP inh-1 35*, A3A deaminase 1, CR mimetic SO 110, ALR inh 42, CendR NRP1 mod -10, A3G deaminase -1, PfM18AAP inh-2 -4 and CTSL1 counter -3.
`NNc1nc(-c2ccccc2)nc2sc3c(c12)CCCC3` gave PfM18AAP inh-1 32*, A3A deaminase -3, CR mimetic SO 122, ALR inh -12, CendR NRP1 mod -6, A3G deaminase -10, PfM18AAP inh-2 10 and CTSL1 counter 1.
`Clc1ccc(Sc2ccc(/C=N/n3cnnc3)o2)cc1` gave PfM18AAP inh-1 7, A3A deaminase -2, CR mimetic SO 130, ALR inh 2, CendR NRP1 mod -10 and A3G deaminase -6.
`CCOc1ccccc1N/C(=C(/C(Cl)=C(Cl)Cl)[N+](=O)[O-])n1cncn1` gave PfM18AAP inh-1 83*, A3A deaminase -5, CR mimetic SO 96, ALR inh -1, CendR NRP1 mod -40, A3G deaminase -7, PfM18AAP inh-2 74* and CTSL1 counter 5.
Screening COc1ccc2cc(CN(Cc3ccco3)Cc3nnnn3C3CCCCC3)c(=O)[nH]c2c1 returned PfM18AAP inh-1 35*, A3A deaminase 1, CR mimetic SO 99, ALR inh 0, CendR NRP1 mod 7, A3G deaminase -5, PfM18AAP inh-2 -37 and CTSL1 counter -4.
For O=C(O)c1cc(S(=O)(=O)O)cc(Nc2c3ccccc3nc3ccccc23)c1O the results were PfM18AAP inh-1 35*, A3A deaminase 5, CR mimetic SO 98, ALR inh 31, CendR NRP1 mod 2, A3G deaminase -9, PfM18AAP inh-2 -27 and CTSL1 counter 0.
For Oc1ccc(N2CCN(Cc3c(-c4ccccc4)nc4ccccn34)CC2)cc1 the results were PfM18AAP inh-1 34*, A3A deaminase 2, CR mimetic SO 97, ALR inh inconclusive, CendR NRP1 mod -3, A3G deaminase 23, PfM18AAP inh-2 -28 and CTSL1 counter -10.
CC(=O)Nc1cccc(C(=O)OCC(=O)NC2CCCCCCC2)c1 was read as A3A deaminase -6, CR mimetic SO 111, ALR inh 1, CendR NRP1 mod -10 and A3G deaminase -5.
Cc1cccn2cc(-c3ccc(NC(=O)Cc4ccccc4)cc3)nc12 was read as PfM18AAP inh-1 -1, A3A deaminase -6, CR mimetic SO 106, ALR inh -1, CendR NRP1 mod -41 and A3G deaminase -5.
Screening CCOC(=O)c1sc(=S)n(C)c1NC(=O)c1ccccc1C returned PfM18AAP inh-1 35*, A3A deaminase 3, CR mimetic SO 92, ALR inh 3, CendR NRP1 mod 12, A3G deaminase -5, PfM18AAP inh-2 6 and CTSL1 counter 2.
For Cc1ccc(OCC(=O)N2CCN(C3=NS(=O)(=O)c4ccccc43)CC2)cc1 the results were PfM18AAP inh-1 2, A3A deaminase 4, CR mimetic SO 95, ALR inh 0, CendR NRP1 mod -5 and A3G deaminase -4.
Screening Cn1c(=O)c2c(-c3ccccc3)n(-c3cccc(O)c3)cc2n(C)c1=O returned CendR NRP1 mod 6.
O=C(NNc1cccc(Cl)n1)Nc1ccccc1Cl was read as PfM18AAP inh-1 50*, A3A deaminase 0, CR mimetic SO 102, CendR NRP1 mod 7, A3G deaminase -3, PfM18AAP inh-2 34* and CTSL1 counter -3.
Screening CC(=O)Nc1cccc(NC(=O)c2ccco2)c1 returned PfM18AAP inh-1 1, A3A deaminase 0, CR mimetic SO 111, ALR inh -15, CendR NRP1 mod -2 and A3G deaminase -4.
For CCN1CCCSC1=S the results were CendR NRP1 mod 1.
Screening COc1ccccc1-n1cc(-c2ccc([N+](=O)[O-])cc2)[nH]c1=S returned PfM18AAP inh-1 32*, A3A deaminase 3, CR mimetic SO 95, ALR inh 1, CendR NRP1 mod 0, A3G deaminase -7, PfM18AAP inh-2 22 and CTSL1 counter -1.
CCCCn1c(-c2sccc2C)n[nH]c1=S was read as PfM18AAP inh-1 32*, A3A deaminase -5, CR mimetic SO 99, ALR inh -5, CendR NRP1 mod 12, A3G deaminase 40, PfM18AAP inh-2 1 and CTSL1 counter 5.
For COc1ccc(CN2C(=O)C(C)Nc3ncnc(N4CCc5ccccc5C4)c32)cc1 (stereo not given) the results were CendR NRP1 mod -17.
`COc1ccccc1N1CCN(C(=O)c2cc(C)oc2C)CC1` gave PfM18AAP inh-1 -5, A3A deaminase 0, CR mimetic SO 106, CendR NRP1 mod -2 and A3G deaminase -4.
